In PubChem BioAssay (EPA / NIEHS):
A structure can be active in one record and inactive in another. Calls of active or inactive are those of the source. Rule for the calls: active = hit-call score of the fitted dose curve at least 0.9, where 1 is the maximum; inactive = score below 0.9.

Assay: CCTE_Shafer_MEA_acute_cross_correlation_HWHM: CCTE's Neural Acute Assay for Cross Correlation at Half Width at Half Maximum, Shafer Lab (AID 2284026)
Procedure: CCTE_Shafer_MEA_acute assay is conducted using Axion Biosystems 48 well microelectrode array (MEA) plates and Maestro recording system. Each well of the MEA plate contains a grid of 16 microelectrodes embedded in the culture surface. Electrically active cells, such as neurons, can be cultured over the electrodes, and electrical activity in these cells can be recorded extracellularly. The spontaneous firing of neurons is captured from each electrode on a microsecond timescale providing both temporally and spatially precise data. […] The CCTE_Shafer_MEA_acute assay uses primary cultures of rat cortical neurons. As these cultures mature over time, neural networks develop functional activity and form cohesive networks in which electrical activity can be highly coordinated. Baseline 40-minute recordings are made on days post-plating 13 or 15, followed by a secondary 40-minute recording after chemical exposure.CCTE_Shafer_MEA_acute_cross_correlation_HWHM is a component of the CCTE_Shafer_MEA_acute assay. It measures the distance along the x-axis (phase lag) from the left half maximum height to the center of the cross-correlogram of action potential firing during a recording in a microelectrode array (MEA) using Axion Biosystems Maestro 768 channel amplifier with the AxIS adaptive spike detector. Smaller values indicate a narrower correlogram (greater synchrony). The recordings before and after chemical treatment are used to calculate a percent change in the half width at half maximum of the cross-correlogram in each well.Data from the assay component CCTE_Shafer_MEA_acute_cross_correlation_HWHM was analyzed into 1 assay endpoint. This assay endpoint, CCTE_Shafer_MEA_acute_cross_correlation_HWHM, was analyzed in the negative analysis fitting direction relative to DMSO as the negative control and baseline of activity. Using a type of functional reporter, gain or loss-of-signal activity can be used to understand electrical activity.
Spontaneous activity in the cortical cultures was recorded using an Axion Biosystems Maestro 768 channel amplifier and Axion Integrated Studios (AxIS) v1.8 (or later) software. The amplifier recorded from all channels simultaneously (gain = 1200 x; sampling rate = 12.5 kHz/channel): raw signals were filtered with a Butterworth band-pass filter (300-5000 Hz), which filters out slower local field potentials leaving only fast potentials, i.e., "spikes", arising from extracellular currents associated with action potentials (Pine 2006; Wheeler and Nam 2011). On-line spike detection of filtered signals was conducted with the AxIS adaptive spike detector, using a threshold of 8x the root mean squared (rms) noise on each channel. Any electrodes with rms noise levels greater than 5 uV were grounded (e.g., no data were recorded). Once grounded, an electrode was grounded for the duration of the experiment. All recordings were conducted at 37 C. Wells were deemed usable if on the day of the exposure >/= 10 electrodes were active (defined as >/= 5 spikes/min). On DIV 13 or 15, a minimum of three wells from one cortical culture preparation were treated with each compound (0.03-40 uM). Prior to recording baseline activity, each mwMEA plate was placed in the Maestro at 37 C and allowed to sit for 20 min while firing rates stabilized. Baseline activity (40 min) was recorded before the addition of each compound. An additional 40 min of spontaneous activity was recorded in the presence of each compound. Changes in network parameters relative to baseline were assessed following compound treatment.

Compound	outcome	AC50
CC(C)=CCCC(C)=CC=O	inactive	–
O=C(O)CCN(C1(C(=O)NO)CCCC1)S(=O)(=O)c1ccc(Oc2ccc(F)cc2)cc1	inactive	–
Cn1cnc([N+](=O)[O-])c1Sc1ncnc2nc[nH]c12	inactive	–
COc1ccc2sc(C(=O)Nc3nnn[nH]3)c(OC(C)C)c2c1	inactive	–
CCCN(C1CCN(C(=O)C2CCNCC2)CC1)[C@@H]1CCc2ccc(OC)cc2C1	inactive	–
CCCCCCc1ccc(O)cc1O	–	20 µM (active)
CCOC(=O)c1ccc(C2CCC(NC[C@H](O)COc3ccc(O)c(NS(C)(=O)=O)c3)CC2)cc1 (some centres undefined)	inactive	–
CC[C@H]1OC(=O)[C@H](C)[C@@H](O[C@H]2C[C@@](C)(OC)[C@@H](O)[C@H](C)O2)[C@H](C)[C@@H](O[C@@H]2O[C@H](C)C[C@H](N(C)C)[C@H]2O)[C@](C)(O)C[C@@H](C)C(=O)[C@H](C)[C@@H](O)[C@]1(C)O	inactive	–
Cn1c(=O)c2c(ncn2C)n(C)c1=O	inactive	–
O=C(O)c1cc(N=Nc2ccc(S(=O)(=O)Nc3ccccn3)cc2)ccc1O	inactive	–
CCCCC(CC)COC(=O)CCCCCCCCC(=O)OCC(CC)CCCC (centres undefined)	inactive	–
Cc1[nH]cnc1C[C@H]1CCc2c(C)c3ccccc3n2C1=O	–	30.7 µM (active)
COc1cccc(-c2ccc(/C=C\CN3CCCCCC3)cc2Cl)c1	inactive	–
O=P(OC(CCl)CCl)(OC(CCl)CCl)OC(CCl)CCl	inactive	23.5 µM (active)
On1ccccc1=S	inactive	–
CCCCCCCCCCCCc1ccccc1	inactive	–
CC[C@H]1CC[C@H](NCc2cc3c(cc2OC)[C@H]2C[C@H]2C(=O)N3C)[C@H](c2ccccc2)N1	–	20 µM (active)
CCC(C)(C)C(=O)O[C@H]1C[C@@H](C)C=C2C=C[C@H](C)[C@H](CC[C@@H]3C[C@@H](O)CC(=O)O3)[C@H]21	inactive	–
